“And” between values parts separate entries of the source, which are not always exact repeats. Equal values may be shown once. Among all 5,500 compounds or so, about 2,000 (36%) were called active. Another 18% or so got no clear call; they are omitted. Cut-off read from the data, not from the text of the source: active = normalized growth mostly below about 0.91 (no sharp cut-off); inconclusive = no clear call, values can overlap the other calls; inactive = mostly above about 0.92. This is one part of the list.
Test: chemical genetic growth profiling, strain panel (AID 1159580);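 note: tested at 20 µM; growth read once vehicle control cultures reached saturation at 30 °C; 1 = growth at the plate median or of vehicle wells; lower values mean less growth of the strain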
Details: S. cerevisiae deletion strains, growth OD

Measured: normalized growth

CS(=O)(=O)CCCCN=C=S
active: locus YAL021C, strain ccr4, stronger effect = lower value 0.889 | locus YAL030W, strain snc1, stronger effect = lower value 0.734 | locus YBL061C, strain skt5, stronger effect = lower value 0.746 | locus YBR009C, strain hhf1, stronger effect = lower value 0.495 | locus YBR021W, strain FUR4, stronger effect = lower value 0.847 | locus YBR023C, strain chs3, stronger effect = lower value 0.769 | locus YBR231C, strain swc5, stronger effect = lower value 0.504 | locus YBR279W, strain paf1, stronger effect = lower value 0.708 | locus YCL011C, strain gbp2, stronger effect = lower value 0.551 | locus YCL016C, strain dcc1, stronger effect = lower value 0.751 | locus YCL029C, strain bik1, stronger effect = lower value 0.822 | locus YCL061C, strain MRC1, stronger effect = lower value 0.834 | locus YCL069W, strain vba3, stronger effect = lower value 0.663 | locus YCR088W, strain abp1, stronger effect = lower value 0.84 | locus YDL035C, strain GPR1, stronger effect = lower value 0.791 | locus YDL040C, strain nat1, stronger effect = lower value 0.896 | locus YDL074C, strain BRE1, stronger effect = lower value 0.683 | locus YDL101C, strain DUN1, stronger effect = lower value 0.853 | locus YDL134C, strain PPH21, stronger effect = lower value 0.762 | locus YDL192W, strain arf1, stronger effect = lower value 0.688 | locus YDR001C, strain nth1, stronger effect = lower value 0.896 | locus YDR069C, strain doa4, stronger effect = lower value 0.829 | locus YDR101C, strain arx1, stronger effect = lower value 0.742 | locus YDR162C, strain NBP2, stronger effect = lower value 0.69 | locus YDR195W, strain ref2 1.2 [resistant] | locus YDR297W, strain sur2, stronger effect = lower value 0.737 | locus YDR318W, strain mcm21, stronger effect = lower value 0.816 | locus YDR334W, strain swr1, stronger effect = lower value 0.375 | locus YDR335W, strain msn5, stronger effect = lower value 0.802 | locus YDR388W, stronger effect = lower value 0.869 | locus YDR392W, strain spt3, stronger effect = lower value 0.474 | locus YDR502C, strain sam2, stronger effect = lower value 0.696 | locus YEL003W, strain gim4, stronger effect = lower value 0.217 | locus YEL037C, strain rad23, stronger effect = lower value 0.749 | locus YEL061C, strain CIN8 (second series), stronger effect = lower value 0.853 | locus YER015W, strain faa2, stronger effect = lower value 0.478 | locus YER016W, strain bim1, stronger effect = lower value 0.758 | locus YER110C, stronger effect = lower value 0.807 | locus YER155C, strain BEM2 (second series), stronger effect = lower value 0.439 | locus YFR010W, strain ubp6, stronger effect = lower value 0.62 | locus YGL078C, strain dbp3, stronger effect = lower value 0.92 | locus YGL086W, strain mad1, stronger effect = lower value 0.723 | locus YGL173C, strain kem1, stronger effect = lower value 0.692 | locus YGL227W, strain vid30, stronger effect = lower value 0.86 | locus YGL240W, strain doc1, stronger effect = lower value 0.545 | locus YGL248W, strain PDE1, stronger effect = lower value 0.724 | locus YGL253W, strain hxk2, stronger effect = lower value 0.428 | locus YGR078C, strain PAC10, stronger effect = lower value 0.799 | locus YGR135W, strain pre9, stronger effect = lower value 0.815 | locus YGR252W, strain gcn5, stronger effect = lower value 0.634 | locus YHR013C, strain ard1, stronger effect = lower value 0.816 | locus YHR027C, strain rpn1, stronger effect = lower value 0.618 | locus YHR079C, strain IRE1 (second series), stronger effect = lower value 0.885 | locus YHR079C, strain IRE1, stronger effect = lower value 0.67 | locus YHR094C, strain hxt1, stronger effect = lower value 0.913 | locus YHR129C, strain ARP1, stronger effect = lower value 0.865 | locus YHR142W, strain chs7, stronger effect = lower value 0.536 | locus YHR200W, strain rpn10, stronger effect = lower value 0.905 | locus YIL066C, strain RNR3, stronger effect = lower value 0.807 | locus YIL125W, strain kgd1, stronger effect = lower value 0.901 | locus YIR030C, strain dcg1, stronger effect = lower value 0.77 | locus YJL092W, strain hpr5, stronger effect = lower value 0.782 | locus YJL095W, strain BCK1 (second series), stronger effect = lower value 0.791 | locus YJL095W, strain BCK1, stronger effect = lower value 0.606 and 0.709 | locus YJL129C, strain trk1, stronger effect = lower value 0.762 | locus YJL154C, strain vps35, stronger effect = lower value 0.839 | locus YJL164C, strain tpk1, stronger effect = lower value 0.607 | locus YJL166W, strain qcr8, stronger effect = lower value 0.493 | locus YJL187C, strain SWE1 (second series), stronger effect = lower value 0.798 | locus YJR043C, strain POL32, stronger effect = lower value 0.567 | locus YJR066W, strain TOR1, stronger effect = lower value 0.716 | locus YKL009W, strain mrt4, stronger effect = lower value 0.82 | locus YKL160W, strain elf1, stronger effect = lower value 0.7 | locus YKR001C, strain vps1, stronger effect = lower value 0.582 | locus YKR026C, strain gcn3, stronger effect = lower value 0.866 | locus YKR091W, strain srl3, stronger effect = lower value 0.877 | locus YLL001W, strain dnm1, stronger effect = lower value 0.596 | locus YLL026W, stronger effect = lower value 0.65 | locus YLL041C, strain sdh2, stronger effect = lower value 0.801 | locus YLR027C, strain aat2, stronger effect = lower value 0.569 | locus YLR058C, strain SHM2, stronger effect = lower value 0.801 | locus YLR113W, strain HOG1, stronger effect = lower value 0.819 | locus YLR221C, strain rsa3, stronger effect = lower value 0.483 | locus YLR258W, strain gsy2, stronger effect = lower value 0.735 | locus YLR262C, strain YPT6 (second series), stronger effect = lower value 0.826 | locus YLR268W, strain sec22, stronger effect = lower value 0.669 | locus YLR320W, strain mms22, stronger effect = lower value 0.502 | locus YLR330W, strain CHS5, stronger effect = lower value 0.822 | locus YLR342W, strain FKS1, stronger effect = lower value 0.889 | locus YLR370C, strain arc18, stronger effect = lower value 0.766 | locus YLR371W, strain rom2, stronger effect = lower value 0.595 | locus YLR384C, strain iki3, stronger effect = lower value 0.658 | locus YLR418C, strain cdc73, stronger effect = lower value 0.645 | locus YML016C, strain PPZ1, stronger effect = lower value 0.842 | locus YML032C, strain rad52, stronger effect = lower value 0.801 | locus YML120C, strain ndi1, stronger effect = lower value 0.666 | locus YML124C, strain tub3, stronger effect = lower value 0.901 | locus YMR058W, strain fet3, stronger effect = lower value 0.559 | locus YMR129W, stronger effect = lower value 0.798 | locus YMR205C, strain PFK2, stronger effect = lower value 0.732 | locus YMR223W, strain ubp8, stronger effect = lower value 0.735 | locus YMR231W, strain pep5, stronger effect = lower value 0.522 | locus YNL067W, strain RPL9B, stronger effect = lower value 0.779 | locus YNL071W, strain lat1, stronger effect = lower value 0.538 | locus YNL183C, strain NPR1, stronger effect = lower value 0.623 | locus YNL209W, strain ssb2, stronger effect = lower value 0.628 | locus YNL233W, strain BNI4, stronger effect = lower value 0.767 | locus YNL248C, strain rpa49, stronger effect = lower value 0.493 | locus YNL250W, strain rad50, stronger effect = lower value 0.884 | locus YNL271C, strain bni1, stronger effect = lower value 0.887 | locus YNL298W, strain CLA4, stronger effect = lower value 0.906 | locus YNL307C, strain MCK1, stronger effect = lower value 0.575 | locus YNL322C, strain KRE1 (second series), stronger effect = lower value 0.711 | locus YNR049C, strain mso1, stronger effect = lower value 0.908 | locus YNR052C, strain pop2, stronger effect = lower value 0.821 | locus YOL147C, strain pex11, stronger effect = lower value 0.827 | locus YOR001W, strain rrp6, stronger effect = lower value 0.643 | locus YOR069W, strain VPS5, stronger effect = lower value 0.891 | locus YOR070C, strain gyp1, stronger effect = lower value 0.645 | locus YOR083W, strain WHI5, stronger effect = lower value 0.554 | locus YOR106W, strain vam3, stronger effect = lower value 0.359 | locus YOR136W, strain idh2, stronger effect = lower value 0.865 | locus YOR144C, strain elg1, stronger effect = lower value 0.932 | locus YOR184W, strain ser1, stronger effect = lower value 0.679 | locus YOR231W, strain MKK1, stronger effect = lower value 0.684 | locus YOR265W, strain rbl2, stronger effect = lower value 0.756 | locus YOR270C, strain vph1, stronger effect = lower value 0.352 | locus YOR290C, strain snf2, stronger effect = lower value 0.685 | locus YOR316C, strain cot1, stronger effect = lower value 0.921 | locus YPL051W, strain arl3, stronger effect = lower value 0.583 | locus YPL078C, strain atp4, stronger effect = lower value 0.562 | locus YPL106C, strain sse1, stronger effect = lower value 0.808 | locus YPL240C, strain hsp82, stronger effect = lower value 0.752 | locus YPL256C, strain CLN2, stronger effect = lower value 0.822 | locus YPR163C, strain tif3, stronger effect = lower value 0.854 | locus YPR167C, strain met16, stronger effect = lower value 0.904 | strain wtn01, stronger effect = lower value 0.652
inactive: locus YBR171W, strain sec66, stronger effect = lower value 0.954 | locus YBR229C, strain ROT2, stronger effect = lower value 0.96 | locus YDL005C, strain med2, stronger effect = lower value 1.01 | locus YDL185W, strain tfp1, stronger effect = lower value 0.948 | locus YDR137W, strain rgp1, stronger effect = lower value 0.918 | locus YDR150W, strain NUM1, stronger effect = lower value 0.963 | locus YDR159W, strain sac3, stronger effect = lower value 0.898 | locus YEL061C, strain CIN8, stronger effect = lower value 0.978 | locus YER111C, strain swi4, stronger effect = lower value 0.988 | locus YER155C, strain BEM2, stronger effect = lower value 1.01 | locus YER167W, strain BCK2, stronger effect = lower value 0.973 | locus YGL167C, strain pmr1, stronger effect = lower value 0.964 | locus YIL073C, strain SPO22, stronger effect = lower value 0.772 | locus YJL115W, strain asf1, stronger effect = lower value 0.941 | locus YJL134W, strain LCB3, stronger effect = lower value 0.981 | locus YJL168C, strain set2, stronger effect = lower value 0.954 | locus YKL068W, stronger effect = lower value 1.01 | locus YKL085W, strain MDH1 (second series), stronger effect = lower value 1 | locus YKL085W, strain MDH1, stronger effect = lower value 1 | locus YLR039C, strain RIC1, stronger effect = lower value 0.758 | locus YLR102C, strain apc9, stronger effect = lower value 0.983 | locus YLR262C, strain YPT6, stronger effect = lower value 0.797 | locus YLR342W, strain FKS1 (second series), stronger effect = lower value 0.813 | locus YLR357W, strain rsc2, stronger effect = lower value 0.98 | locus YMR078C, strain ctf18, stronger effect = lower value 0.965 | locus YMR125W, strain sto1, stronger effect = lower value 0.947 | locus YMR307W, strain GAS1, stronger effect = lower value 0.734 | locus YOL012C, strain htz1 0.428 | locus YOR061W, strain CKA2, stronger effect = lower value 0.936 | locus YOR080W, strain dia2, stronger effect = lower value 0.966 | locus YPR119W, strain clb2, stronger effect = lower value 1 | locus YPR141C, strain kar3, stronger effect = lower value 0.981
0.969 (inactive) and 0.726 (active): locus YHR030C, strain SLT2, stronger effect = lower value

From PubChem BioAssay AID1159580 (chemical genetic matrix, 2015)
